Our source for the growth inhibition values is PubChem BioAssay (NCI).

The nature of test [1]: NCI Yeast Anticancer Drug Screen. Data for the rad50 strain (AID 155).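 Further: 0% = growth of vehicle-only cultures of the same strain.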 The conditions noted are these: S. cerevisiae rad50 strain growth inhibition, active compounds read high. The method, boiled down: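 Cells are treated with compound, grown, and their growth is then scored against vehicle-only cultures of the same repair-deficient yeast strain.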
Test [2] is described as follows: NCI Yeast Anticancer Drug Screen. Data for the mec2-1 strain (AID 157). Conditions: S. cerevisiae mec2-1 strain, active compounds read high. The method, boiled down:
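Mutant yeast (mec2-1) grown with compound; growth inhibition relative to vehicle control reported.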

The nature of test [3]: NCI Yeast Anticancer Drug Screen. Data for the sgs1 mgt1 strain (AID 161).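 Further: 0% = growth of cultures given vehicle only.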 The conditions noted are these: S. cerevisiae sgs1 mgt1 strain, active compounds read high. The method, boiled down: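 Yeast cells carrying a defined DNA-repair defect were exposed to test compounds. Growth inhibition was measured relative to vehicle-treated controls.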
Test [4] in a line: NCI Yeast Anticancer Drug Screen. Data for the cln2 rad14 strain (AID 165).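 Further: 0% = growth equal to vehicle treated cultures.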 Conditions: S. cerevisiae cln2 rad14 strain, active compounds read high. The method, boiled down: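 Readout is yeast growth inhibition versus vehicle-treated controls, using a strain with cln2 and rad14 alterations exposed to compound.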
Test [5] can be described thus: NCI Yeast Anticancer Drug Screen. Data for the bub3 strain (AID 167). Conditions: S. cerevisiae bub3 mutant strain, active compounds read high. In outline: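 Part of a panel of yeast mutants defective in DNA damage repair or cell cycle regulation. Each strain is grown with compound, and inhibition is calculated relative to solvent-treated cultures.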
A short description of test [6]: NCI Yeast Anticancer Drug Screen. Data for the mlh1 rad18 strain (AID 175). Conditions: S. cerevisiae mlh1 rad18 strain growth inhibition, active compounds read high. The method, boiled down: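 Genetically defined yeast (DNA repair-deficient) exposed to compounds; growth inhibition determined relative to vehicle.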
Setting [7] is: at 5.0 µM (retest, dose inferred, filed as 0.5).
Setting [8] is: at 50.0 µM (retest, dose inferred, filed as 5.0).

About 79,000 compounds went through this panel and 15% of them were active in at least one assay; those are over-represented in the sample as a whole. Values without a mark were called inactive. Active and inactive are the calls of the source. No stated cut-off is given here; in the data, active means growth inhibition above about 70%; inactive means the rest.

Regarding `COc1ccc2c(c1OC)OCC(CN(C)C)C2=O` (stereo not given), the growth inhibition was -20% in test [1] (setting [7]); 98% (active) in test [1] (setting [8]); 97% (active) in test [1] (at 50.0 µM); 2% in test [2] (setting [7]); 99% (active) in test [2] (setting [8]); 99.3% (active) in test [2] (at 50.0 µM). Besides, the growth inhibition in test [3] (setting [7]) was 23%; in test [3] (setting [8]), 98% (active); in test [3] (at 50.0 µM), 99% (active); in test [4] (setting [7]), 5%; in test [4] (setting [8]) it was 99% (active); in test [4] (at 50.0 µM), 96.3% (active). Also, the growth inhibition was 1% in test [5] (setting [7]); 99% (active) in test [5] (setting [8]); 93.9% (active) in test [5] (at 50.0 µM); -4% in test [6] (setting [7]); 98% (active) in test [6] (setting [8]); 99.2% (active) in test [6] (at 50.0 µM).

`COc1cc(NCc2ccc3nc(N)nc(N)c3c2C)cc(OC)c1OC` (tested in a mixture with another compound): the growth inhibition in test [1] (setting [7]) is 24%; in test [1] (setting [8]), 54%; in test [1] (at 50.0 µM), 12.3%; in test [2] (setting [7]), 18%; in test [2] (setting [8]), 87% (active); in test [2] (at 50.0 µM) it was 51.8%. The growth inhibition is 12% in test [3] (setting [7]); 31% in test [3] (setting [8]); 43.2% in test [3] (at 50.0 µM); 23% in test [4] (setting [7]); 23% in test [4] (setting [8]); 2.8% in test [4] (at 50.0 µM). Also, the growth inhibition in test [5] (setting [7]) is 17%; in test [5] (setting [8]), 24%; in test [5] (at 50.0 µM), 5.05%; in test [6] (setting [7]) it was 23%; in test [6] (setting [8]), 36%; in test [6] (at 50.0 µM), -45.4%.

Turning to `CCC1CCCCN1C(=S)N/N=C(\C)c1ccccn1` (stereo not given), the growth inhibition was 29% in test [1] (setting [7]); 98% (active) in test [1] (setting [8]); 90.5% (active) in test [1] (at 50.0 µM); 19% in test [2] (setting [7]); 99% (active) in test [2] (setting [8]); 94.1% (active) in test [2] (at 50.0 µM). Further, the growth inhibition in test [3] (setting [7]) is 28%; in test [3] (setting [8]) it was 99% (active); in test [3] (at 50.0 µM) it was 89.8% (active); in test [4] (setting [7]), 21%; in test [4] (setting [8]), 99% (active); in test [4] (at 50.0 µM), 91.7% (active). Moreover, the growth inhibition in test [5] (setting [7]) is 21%; in test [5] (setting [8]), 99% (active); in test [5] (at 50.0 µM), 90% (active); in test [6] (setting [7]), 23%; in test [6] (setting [8]) it was 98% (active); in test [6] (at 50.0 µM), 90.5% (active).

For `CCN(CC)CCNc1ccc([N+](=O)[O-])c2sc3ccccc3c(=O)c12`, the growth inhibition in test [1] (setting [7]) was 46%; in test [1] (setting [8]) it was 95% (active); in test [1] (at 50.0 µM), 86.2% (active); in test [2] (setting [7]) it was 13%; in test [2] (setting [8]), 85% (active); in test [2] (at 50.0 µM) it was 90.7% (active). In addition, the growth inhibition is 19% in test [3] (setting [7]); 84% (active) in test [3] (setting [8]); 41.2% in test [3] (at 50.0 µM); 12% in test [4] (setting [7]); 60% in test [4] (setting [8]); 20.5% in test [4] (at 50.0 µM). For the same compound, the growth inhibition in test [5] (setting [7]) was 27%; in test [5] (setting [8]) it was 98% (active); in test [5] (at 50.0 µM), 17.7%; in test [6] (setting [7]) it was 33%; in test [6] (setting [8]), 88% (active); in test [6] (at 50.0 µM) it was 90.3% (active).

Consider `N#C/C(=N\Nc1ccc(Cl)cc1)C(=O)C1CC1`, for which the growth inhibition is 59% in test [1] (setting [7]); 62% in test [1] (setting [8]); 86.4% (active) in test [1] (at 50.0 µM); 41% in test [2] (setting [7]); 46% in test [2] (setting [8]); 77.5% (active) in test [2] (at 50.0 µM). Also, the growth inhibition in test [3] (setting [7]) is 58%; in test [3] (setting [8]) it was 70% (active); in test [3] (at 50.0 µM) it was 85.7% (active); in test [4] (setting [7]), 55%; in test [4] (setting [8]) it was 55%; in test [4] (at 50.0 µM), 85.5% (active). The growth inhibition in test [5] (setting [7]) is 51%; in test [5] (setting [8]), 78% (active); in test [5] (at 50.0 µM), 77.4% (active); in test [6] (setting [7]), 62%; in test [6] (setting [8]), 69%; in test [6] (at 50.0 µM), 82% (active).

Take `N=C1C=C(N)C(=O)c2ccccc21`: the growth inhibition is 29% in test [1] (setting [7]); 87% (active) in test [1] (setting [8]); 97.5% (active) in test [1] (at 50.0 µM); 16% in test [2] (setting [7]); 40% in test [2] (setting [8]); 65.5% in test [2] (at 50.0 µM). The growth inhibition in test [3] (setting [7]) is 25%; in test [3] (setting [8]) it was 80% (active); in test [3] (at 50.0 µM), 93.8% (active); in test [4] (setting [7]), 12%; in test [4] (setting [8]), 54%; in test [4] (at 50.0 µM) it was 75.9% (active). Also, the growth inhibition was 31% in test [5] (setting [7]); 85% (active) in test [5] (setting [8]); 94.3% (active) in test [5] (at 50.0 µM); 20% in test [6] (setting [7]); 83% (active) in test [6] (setting [8]); 95% (active) in test [6] (at 50.0 µM).

For `N#CC(I)CS(=O)(=O)c1ccccc1` (stereo not given), the growth inhibition is 99% (active) in test [1] (setting [7]); 99% (active) in test [1] (setting [8]); 54.7% in test [1] (at 50.0 µM); 100% (active) in test [2] (setting [7]); 99% (active) in test [2] (setting [8]); 98.7% (active) in test [2] (at 50.0 µM). The growth inhibition was 99% (active) in test [3] (setting [7]); 99% (active) in test [3] (setting [8]); 99.3% (active) in test [3] (at 50.0 µM); 99% (active) in test [4] (setting [7]); 99% (active) in test [4] (setting [8]); 55% in test [4] (at 50.0 µM). Moreover, the growth inhibition in test [5] (setting [7]) was 99% (active); in test [5] (setting [8]), 99% (active); in test [5] (at 50.0 µM), 45.4%; in test [6] (setting [7]), 99% (active); in test [6] (setting [8]), 98% (active); in test [6] (at 50.0 µM), 42.7%.

Regarding `Cc1ccc2cccc(OC(=O)Nc3cccc(C(F)(F)F)c3)c2n1`, the growth inhibition in test [1] (setting [7]) was 50%; in test [1] (setting [8]) it was 95% (active); in test [1] (at 50.0 µM), 91.4% (active); in test [2] (setting [7]) it was 39%; in test [2] (setting [8]), 98% (active); in test [2] (at 50.0 µM), 89.9% (active). Besides, the growth inhibition in test [3] (setting [7]) is 50%; in test [3] (setting [8]) it was 100% (active); in test [3] (at 50.0 µM), 91.1% (active); in test [4] (setting [7]), 38%; in test [4] (setting [8]), 98% (active); in test [4] (at 50.0 µM) it was 91% (active). Moreover, the growth inhibition in test [5] (setting [7]) is 42%; in test [5] (setting [8]) it was 98% (active); in test [5] (at 50.0 µM) it was 90.9% (active); in test [6] (setting [7]), 50%; in test [6] (setting [8]), 98% (active); in test [6] (at 50.0 µM), 92.5% (active).

`C(=N\Nc1ccc2ccccc2n1)/c1ccccn1`: the growth inhibition in test [1] (setting [7]) is 49%; in test [1] (setting [8]), 72% (active); in test [1] (at 50.0 µM), 90.7% (active); in test [2] (setting [7]), 30%; in test [2] (setting [8]), 78% (active); in test [2] (at 50.0 µM), 92.6% (active). The growth inhibition is 46% in test [3] (setting [7]); 85% (active) in test [3] (setting [8]); 93.1% (active) in test [3] (at 50.0 µM); 31% in test [4] (setting [7]); 63% in test [4] (setting [8]); 90.7% (active) in test [4] (at 50.0 µM). The growth inhibition is 44% in test [5] (setting [7]); 81% (active) in test [5] (setting [8]); 92.3% (active) in test [5] (at 50.0 µM); 50% in test [6] (setting [7]); 87% (active) in test [6] (setting [8]); 92.1% (active) in test [6] (at 50.0 µM).

As for `CCCCCCCCCCCC1N=C(N)N=C(N)N1c1cccc(Br)c1` (stereo not given), the growth inhibition in test [1] (setting [7]) is 99% (active); in test [1] (setting [8]) it was 97% (active); in test [1] (at 50.0 µM), 97.5% (active); in test [2] (setting [7]), 100% (active); in test [2] (setting [8]), 97% (active); in test [2] (at 50.0 µM), 97.7% (active). Moreover, the growth inhibition in test [3] (setting [7]) is 98% (active); in test [3] (setting [8]), 98% (active); in test [3] (at 50.0 µM) it was 99.2% (active); in test [4] (setting [7]), 99% (active); in test [4] (setting [8]), 96% (active); in test [4] (at 50.0 µM) it was 96.2% (active). Further, the growth inhibition is 99% (active) in test [5] (setting [7]); 98% (active) in test [5] (setting [8]); 97% (active) in test [5] (at 50.0 µM); 99% (active) in test [6] (setting [7]); 97% (active) in test [6] (setting [8]); 98.3% (active) in test [6] (at 50.0 µM).
